Assay outcomes deposited in PubChem by National Center for Advancing Translational Sciences (NCATS).
An excerpt weighted towards active compounds, which were near 18% of everything screened.
TDP1 block = inhibitors of human tyrosyl-DNA phosphodiesterase TDP1. Q9NUW8. recombinant TDP1, AlphaScreen DNA substrate cleavage. Potency, µM (series often up to 130 µM), most hits filed as inhibitors. actives 0.28% (n = 350,000); also: nearly all actives have a fitted effect of over 40% in size
Target sequence (Q9NUW8 whole entry, looked up): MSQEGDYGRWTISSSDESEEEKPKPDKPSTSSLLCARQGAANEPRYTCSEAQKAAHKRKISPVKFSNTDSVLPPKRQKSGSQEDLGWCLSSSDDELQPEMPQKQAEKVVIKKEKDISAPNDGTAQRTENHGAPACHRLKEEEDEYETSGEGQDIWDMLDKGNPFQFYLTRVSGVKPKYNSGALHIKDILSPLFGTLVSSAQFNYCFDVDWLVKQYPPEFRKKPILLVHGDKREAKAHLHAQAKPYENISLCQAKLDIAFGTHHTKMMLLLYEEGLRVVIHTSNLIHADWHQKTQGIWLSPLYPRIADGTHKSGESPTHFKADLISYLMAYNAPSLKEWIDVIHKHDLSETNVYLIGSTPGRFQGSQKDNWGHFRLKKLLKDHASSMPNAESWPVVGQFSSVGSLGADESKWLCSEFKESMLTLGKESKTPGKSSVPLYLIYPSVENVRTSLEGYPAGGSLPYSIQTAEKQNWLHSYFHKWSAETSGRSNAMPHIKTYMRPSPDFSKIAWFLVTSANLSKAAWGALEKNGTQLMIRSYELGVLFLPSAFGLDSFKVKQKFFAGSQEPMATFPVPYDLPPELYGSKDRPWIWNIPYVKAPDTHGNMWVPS
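Recombinant human Tdp1 (E. coli-expressed, 1 nM final) preincubated with compounds 15 min at room temperature, then 5'-biotin/3'-phosphotyrosine-FITC DNA substrate (15 nM final) added for 5 min. AlphaScreen beads (10 ug/ml final) added 10 min; cleavage lowers signal.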
TDP1 cell noCPT = qHTS for Inhibitors of human tyrosyl-DNA phosphodiesterase 1 (TDP1): qHTS in cells in absence of CPT; actives 15% (n = 420,000); DT40 Tdp1-/- hTDP1 cells, no CPT, ATP luminescence, 48 h; Potency, µM (highest dose often 46.2 µM), usual class: inhibitors; also: nearly all actives have a fitted effect of over 55% in size
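Cells were dispensed at 400 per well, compounds added by pin tool, plates incubated ≥48 hr at 37 °C, then CellTiter-Glo added for 30 min at room temperature before luminescence reading. Line: DT40 Tdp1-/- complemented with hTDP1; camptothecin omitted.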
IL1B secr inh = blocks inflammasome-driven IL-1 beta release | actives 4.7% (n = 360,000) | activity change, % at 57.5 µM | THP-1 LPS/ATP IL-1B secretion, AlphaLISA, 16 h; active compounds read low; in the data active = activity change below about -50%; inconclusive = mostly about -30% to -49%
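THP-1 cells pretreated 1 hr with compounds (up to 57.5 uM final), then stimulated with LPS (250 ng/mL final) plus ATP (1.25 mM final); secreted IL-1B measured by AlphaLISA after 16 hr, decreased signal indicating inhibition.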
TGFb SMAD3 inh = blocks TGF-b signaling. HepG2 CAGA-GFP TGF-b/SMAD3 reporter, GFP fluorescence, 18 h; TGF-beta stimulated, 500 pg/mL final. Potency, µM (titrated, usually from 46.1 µM), hits mostly inhibitors. actives 1.2% (n = 410,000); also: nearly all actives have a fitted effect of over 65% in size
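HEPG2 CAGA-GFP cells (1000/well, DMEM with 1% FBS) were pre-incubated 2 h at 37 degrees C, given compound by pin tool, then stimulated with TGF-beta at 500 pg/mL final for 18 h before per-cell GFP fluorescence imaging.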
DT40 TDP1 CPT = DT40-hTDP1 cell growth loss with CPT; Potency, µM (highest dose often 46.2 µM), hits mostly inhibitors; AID 686979; actives 12% (n = 420,000); chicken DT40 Tdp1-/-;hTDP1 cells + 20 nM CPT, ATP luminescence, 48 h; also: nearly all actives have a fitted effect of over 55% in size
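Chicken DT40 Tdp1-/- cells stably complemented with human TDP1 were seeded at 400 cells/well in medium containing 20 nM camptothecin, exposed to pin-transferred compounds, and grown at 37 °C for at least 48 hr. Viability was read as ATP luminescence.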
HepG2 viability = HepG2 cytotoxicity, counter-screen for TGF-b inhibitors; actives 0.76% (n = 410,000); Potency, µM (top dose mostly 46.1 µM), most hits filed as cytotoxic; HepG2 CAGA-GFP viability, ATP luminescence, 18 h
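CellTiter-Glo luminescence gave cytotoxicity after 18 hours at 37 degrees C. The cells were HepG2 CAGA-GFP in 1% FBS DMEM, stimulated with 500 pg/mL TGF-beta after compound addition. %Activity was normalised to no-cell wells (complete cell-killing) and DMSO (no toxicity), and curves were fitted and classified.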
Each line names hits and unclear results; the compound was inactive in the other large screens; ! = repeats disagree. Unless noted, calls follow the shape of the dose curve; as a rule, active = well fitted curve in the direction sought with a large enough effect; inconclusive = small, poorly fitted or top-dose-only effect, or another doubt; inactive = no such curve, though single readings can be large; an effect the other way counts as inactive or inconclusive.

COc1ccc2c(c1)C(c1cc(OC)c(OC)c(OC)c1)CC(=O)O2 (configuration not stated)	none (no result: TDP1 cell noCPT, IL1B secr inh, TGFb SMAD3 inh, DT40 TDP1 CPT, HepG2 viability)
Cc1cc(Cl)ccc1OCC(=O)NCCOc1nc(N2CCCCC2)nc(N2CCOCC2)n1	TDP1 cell noCPT 6.5µM, DT40 TDP1 CPT 7.3µM
COC(=O)COc1cccc(NS(=O)(=O)c2cccc([N+](=O)[O-])c2)c1	IL1B secr inh -194, TGFb SMAD3 inh inconclusive
S=C(NNC(=S)Nc1ccccc1)Nc1ccccc1	TDP1 cell noCPT 3.3µM, IL1B secr inh inconclusive, DT40 TDP1 CPT 3.7µM (no result: TDP1 block)
O=[N+]([O-])c1cc(Cl)ccc1N1CCCCC1	IL1B secr inh inconclusive
COC[C@@H]1CCCN1c1ccc2c(c1)O[C@@H](COCc1ccccc1)CN([C@H](C)c1ccccc1)S2(=O)=O	TDP1 cell noCPT 23µM, DT40 TDP1 CPT inconclusive (no result: TDP1 block, TGFb SMAD3 inh, HepG2 viability)
CCCNC(=O)c1cc(C2CCCCN2C(=O)c2cc(C(C)(C)C)nn2C)on1 (configuration not stated)	TDP1 cell noCPT 18.4µM, DT40 TDP1 CPT 20.6µM (no result: TDP1 block)
C[C@@H]1CCC[C@]2(O[C@@H](CCO)C[C@@H](O)[C@@H]2O)O1	none (no result: TDP1 block)
CC(=O)Nc1cccc(-c2ccnc3c2CC(C)(C(=O)Nc2cccc(C(F)(F)F)c2)O3)c1 (configuration not stated)	TDP1 cell noCPT 16.4µM, TGFb SMAD3 inh inconclusive, DT40 TDP1 CPT 13µM (no result: TDP1 block)
Cc1ccc(CNC(=O)c2ccc3c(=O)n(-c4ccccc4)c(=O)[nH]c3c2)cc1	none (no result: IL1B secr inh)
C=CCn1c(SCC(=O)Nc2ccc(C(=O)O)cc2)nc2scc(-c3ccccc3)c2c1=O	TGFb SMAD3 inh inconclusive
COCc1c(C(=O)NC2CCCCC2)sc2cccc(F)c12	TDP1 cell noCPT inconclusive, IL1B secr inh inconclusive, DT40 TDP1 CPT inconclusive
N=C(N)N	none (no result: IL1B secr inh, TGFb SMAD3 inh, HepG2 viability)
COc1ccc(CCNC(=O)C2CC3Cn4c(nc5cc6ccccc6cc54)C3N2C)cc1 (configuration not stated)	TDP1 cell noCPT 21µM, DT40 TDP1 CPT 15µM
O=C(Nc1c(C(=O)Nc2ccccc2)cnn1-c1ccccc1)c1ccco1	none
O=C(NCCc1nc2ccccc2[nH]1)C1CCC(=O)N(CCc2cccc(F)c2)C1 (configuration not stated)	none
COc1ccc(C(=O)NCc2ccc3c(c2)OCO3)cc1S(=O)(=O)N1CCCC1	none
Cc1cn([C@H]2C[C@H](O)[C@@H](CCC(=O)NCc3cccc4ccccc34)O2)c(=O)[nH]c1=O	none (no result: TDP1 block)
COCCCn1c(-c2ccc(Cl)cc2)n[nH]c1=S	none
Cc1ccc(-c2nnn(CC(=O)N(c3ccc4c(c3)OCCO4)C(C(=O)NCC3CCCO3)c3ccc(F)cc3)n2)o1 (configuration not stated)	TDP1 cell noCPT inconclusive
CCOC(=O)c1cccc(NC(=O)C2CCN(S(=O)(=O)c3ccc4c(c3)oc(=O)n4C)CC2)c1	TDP1 cell noCPT 20.6µM, TGFb SMAD3 inh inconclusive, DT40 TDP1 CPT inconclusive (no result: IL1B secr inh)
Clc1cccc(N2CCN(c3c4c(nc5nncn35)CCC4)CC2)c1	TDP1 cell noCPT 7.31µM, DT40 TDP1 CPT 18.4µM (no result: IL1B secr inh, TGFb SMAD3 inh)
Cc1cccc(NC(=O)C2c3ccccc3Oc3ccccc32)n1	TDP1 cell noCPT inconclusive, DT40 TDP1 CPT 15µM
COc1ccc(OC)c(NC(=O)Cn2c(=O)n(Cc3nc(C)no3)c(=O)c3ccccc32)c1	none (no result: IL1B secr inh)
CC1(C)S[C@@H]2[C@H](NC(=O)C(C(=O)Oc3ccc4c(c3)CCC4)c3ccccc3)C(=O)N2[C@H]1C(=O)O (some centres not stated)	none (no result: TDP1 block, IL1B secr inh, TGFb SMAD3 inh, HepG2 viability)
CC(=O)[C@H]1[C@H](c2cccc(Cl)c2)C(C#N)(C#N)[C@@H]2c3ccccc3C=CN21	none (no result: TDP1 cell noCPT, IL1B secr inh, TGFb SMAD3 inh, DT40 TDP1 CPT, HepG2 viability)
COc1cc(/C=N/NS(=O)(=O)c2ccc(C(C)(C)C)cc2)cc([N+](=O)[O-])c1O	none (no result: TDP1 block)
CC(C)C1C(=O)N(Cc2cn(CCC3OCCO3)nn2)CCS(=O)(=O)N1Cc1ccc(-c2ccc(F)cc2)cc1 (configuration not stated)	TDP1 cell noCPT inconclusive, TGFb SMAD3 inh inconclusive, DT40 TDP1 CPT inconclusive (no result: TDP1 block)
COc1cc2c(cc1OC)CN(C(=O)CCOc1ccccc1)CC2	TDP1 cell noCPT 18µM, DT40 TDP1 CPT inconclusive
COC(=O)c1ccc(NC(=O)CC2C(=O)N(c3ccccc3)C(=O)N2C2CCCC2)cc1 (configuration not stated)	TDP1 cell noCPT 16µM, DT40 TDP1 CPT inconclusive (no result: IL1B secr inh)
CCOc1ccccc1C(O)C1=CC(=O)c2ccccc2C1=O (configuration not stated)	TDP1 cell noCPT inconclusive, DT40 TDP1 CPT inconclusive (no result: TDP1 block)
CCOC(=O)c1ccc(NC(=O)CC2C(=O)N(c3ccc(C)cc3)C(=O)N2C2CCCC2)cc1 (configuration not stated)	TDP1 cell noCPT 21µM, TGFb SMAD3 inh inconclusive, DT40 TDP1 CPT inconclusive (no result: IL1B secr inh)
COc1ccc(N2CCN(C(c3ccccc3OC)c3nnnn3C3CCCC3)CC2)cc1 (configuration not stated)	TDP1 cell noCPT 20.6µM, IL1B secr inh inconclusive, DT40 TDP1 CPT 23.1µM
COc1ccc(OC)c(NC(=O)CSC2=Nc3ccccc3C3=NC(CC(=O)NCc4ccc5c(c4)OCO5)C(=O)N23)c1 (configuration not stated)	TDP1 cell noCPT 23µM, DT40 TDP1 CPT inconclusive (no result: IL1B secr inh)
O=C(NCCc1ccccc1)c1ccc2c(c1)N(Cc1ccc(F)cc1Cl)C(=O)CS2	none (no result: IL1B secr inh)
C=CC[N+]1([C@H]2C[C@H]3[C@@H]4CC[C@H]5C[C@H](O)[C@@H](N6CCOCC6)C[C@]5(C)[C@H]4CC[C@]3(C)[C@H]2OC(C)=O)CCCC1	none (no result: TDP1 block, IL1B secr inh, TGFb SMAD3 inh, HepG2 viability)
Cc1sc2ncn(CC(=O)Nc3ccc(C(C)C)cc3)c(=O)c2c1S(=O)(=O)N1CCN(c2ncccn2)CC1	TDP1 cell noCPT inconclusive, DT40 TDP1 CPT inconclusive (no result: IL1B secr inh)
O=C(NCCCN1CCCC1=O)c1ccc2c(=O)n(Cc3ccco3)c(=S)[nH]c2c1	TDP1 cell noCPT inconclusive, DT40 TDP1 CPT 16µM
O=C(NCCN1Cc2ccccc2OC(c2ccsc2)C1)c1cncs1 (configuration not stated)	none (no result: TDP1 block, IL1B secr inh, TGFb SMAD3 inh, HepG2 viability)
